# Measured values published in PubChem BioAssay (NCATS).
# Unmarked numbers belong to inactive results. Results filed as inconclusive are left out. Where a call stands in place of a potency, no number is given. The source made the active and inactive calls. Unless noted, the call rests on the fitted dose curve; in most records, active means well fitted curve in the direction sought with a large enough effect; inconclusive means small, poorly fitted or top-dose-only effect, or another doubt; inactive means no such curve, though single readings can be large; an effect the other way counts as inactive or inconclusive.
# Experiments:
# [1] = AP1 Signaling Pathway (AID 357; active means well fitted curve in either direction with a large enough effect, not every such curve was filed as active); conditions: ME-180 AP-1-bla reporter, EGF-induced, beta-lactamase ratio, 5 h; at 7.69 µM (top of the series) unless noted
# Summary of the method: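 ME-180 cells with beta-lactamase reporter under AP-1 response element, stimulated with EC50 EGF; compounds tested in titration series, 5 h at 37 °C. CCF4 substrate added 2.5 h at room temperature; 460/530 nm emission ratio gave %activity and AC50.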
# [2] = biological target: Cytochrome P450 1A2 (Homo sapiens) (UniProt P05177); assay: p450-cyp1a2 (AID 410; calls by dose curve; further: potency means the concentration at half of the fitted maximal effect)
# Summary of the method: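 O-Demethylation of luciferin 6' methyl ether by human CYP1A2 is monitored as luciferase luminescence. Substrate sits at Km (100uM); enzyme is 20nM. Values are scaled to 57 uM furafylline as maximal inhibition.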
# [3] = NFAT Signaling Pathway (AID 444; active means well fitted curve in either direction with a large enough effect, not every such curve was filed as active;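 further: carbachol stimulus at about its EC50 of 1 µM final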); conditions: Jurkat NFAT-bla M1, carbachol, beta-lactamase ratio, 5 h; at 7.69 µM (top of the series) unless noted
# Summary of the method: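 Read-out: CCF4 FRET ratio (460 nm/530 nm) after 1 h RT dye loading, used for %activity and AC50 from titration series. Cells: Jurkat NFAT-β-lactamase/M1 line, treated with compound plus 1 uM carbachol for 5 h, 37 °C.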
# [4] = Stat Signaling Pathway (AID 446; active means well fitted curve in either direction with a large enough effect, not every such curve was filed as active;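 further: ME-180 cervical cancer cells given 40 pM IL-6 alongside compound; SIE-controlled beta-lactamase reporter measured as 460/530 nm FRET emission ratio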); conditions: ME-180 (cervical carcinoma) SIE beta-lactamase reporter, IL-6 stimulated, 5 h; at 7.69 µM (top of the series) unless noted
# Summary of the method: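 Overnight-plated ME-180 cells bearing a STAT Inducible Element beta-lactamase reporter; 5 h co-exposure to compound and 40 pM IL-6; values normalized to 300 pM IL-6 and 125 nM JAK inhibitor controls.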
# [5] = biological target: Glucocorticoid receptor (Homo sapiens) (UniProt P04150); assay: GR-GFP Redistribution (AID 450;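 active means compounds whose dose series gives a full or clear partial fitted curve of increased nuclear translocation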; further: potency means the concentration at half of the fitted maximal effect); conditions: U2OS GR-GFP nuclear translocation, laser cytometry, 2 h
# [6] = biological target: Glucocorticoid receptor (Homo sapiens) (UniProt P04150); assay: GR-EFC Redistribution (AID 451; calls by dose curve; further: potency means the concentration at half of the fitted maximal effect); conditions: CHO-K1 GR-EFC translocation, beta-gal luminescence, 2 h
# Summary of the method: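 Translocation of GR-ED fusion to nuclear EA restores b-gal, read by luminescence after 1 h room-temperature detection. Engineered CHO-K1 biosensor cells, 1,000/well, exposed 2 h at 37 C to titrations up to 46 uM final.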
# [7] = biological target: Guanine nucleotide-binding protein G(i) subunit alpha-1 (Homo sapiens) (UniProt P63096); assay: qHTS Assay for Inhibitors of RGS12 GoLoco Motif Activity (Green Fluorophore) (AID 879);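 further: negative values mean loss of peptide binding seen as reduced polarization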
# Summary of the method: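 A drop in FITC polarization marked displacement of the FITC-tagged RGS12 GoLoco peptide (10 nM) from Gαi1 (50 nM). Compounds were incubated 10 min at room temperature in Tris pH 7.5 buffer containing 150 mM NaCl, 0.1 mM GDP and 0.05% NP40; unlabeled peptide titration served as control.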
# [8] = biological target: Cytochrome P450 3A4 (Homo sapiens) (UniProt P08684); assay: qHTS Assay for Activators of Cytochrome P450 3A4 (AID 885); further: nearly all actives have a fitted effect of over 65% in size
# Summary of the method: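 Using 20nM recombinant human CYP3A4 in potassium phosphate (200mM), substrate Luciferin-PPXE at 25uM, luminescent luciferin detection followed a 60-min RT NADPH reaction; data scaled to 57 uM ketoconazole.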
# [9] = qHTS Assay for Identification of Small Molecule Antagonists for NFkB Signaling Pathway (AID 895; active means well fitted inhibition curve with a large enough effect in the signal ratio, with a control signal flat, not every such curve was filed as active; the % refers to the signal ratio)
# Summary of the method: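 Beta-lactamase reporter read-out (460 and 530 nm emission ratio, 405 nm excitation, 2 hrs substrate loading RT) after 5 hr stimulation with 10 pM TNF alpha in compound-treated NFkB-bla ME-180 cells in low-serum medium.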
# [10] = qHTS Assay for Identification of Small Molecule Agonists for Thrombopoietin (TPO) Signaling Pathway (AID 917)
# Summary of the method: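 Quantitative HTS for pathway activators: compounds were pin-transferred onto IL-3-starved Ba/F3 cells expressing human TPO receptor, TPO was added at its EC50 (26 pM final), and after 24 hrs at 37 C reporter luciferase was measured.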
# [11] = biological target: Muscarinic acetylcholine receptor M1 (Rattus norvegicus) (UniProt P08482); assay: qHTS Assay for Antagonists of Acetylcholine Muscarinic M1 Receptor: Measurement of IP-One Response (AID 944); further: nearly all actives have a fitted effect of over 75% in size
# Summary of the method: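 Antagonist mode with rat M1 receptor transfected into CHO cells. Compound is added first for 10 min, carbachol at its EC80 follows for 30 min, and lysis reagents then allow TR-FRET detection of accumulated IP1.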
# [12] = biological target: Pyruvate kinase (Leishmania mexicana) (UniProt Q27686); assay: qHTS Validation Assay for Inhibitors of Leishmania Mexicana Pyruvate Kinase (AID 945)
# Summary of the method: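 Compounds are tested as eight-point concentration series. Reactions contain 0.2 nM LmPYK E451W, 0.5 mM PEP, 0.1 mM ADP, 7 mM MgCl2 and 50 mM KCl at pH 7.2, run 1 h at room temperature, then read by PKLight luminescence.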
# [13] = biological target: Pyruvate kinase PKM (Homo sapiens) (UniProt P14618); assay: qHTS Assay for Activators of Human Muscle Pyruvate Kinase (AID 954; active means well fitted curve in the direction sought with a large enough effect, not every such curve was filed as active)
# Summary of the method: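 Screening used highly purified human pyruvate kinase M2 under submaximal activity, with PEP at its Km and ADP below Km. After an hour at room temperature, ATP was read by luciferase luminescence.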
# [14] = biological target: Alpha-galactosidase A (Homo sapiens) (UniProt P06280); assay: Counterscreen for Glucocerebrosidase Inhibitors: qHTS Assay for Human alpha-Galactosidase at pH 4.5 (AID 992)
# Summary of the method: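 Each compound is preincubated briefly with 2 nM enzyme before substrate addition (80 uM); plates then sit 20 min at ambient temperature, are quenched with 1M NaOH/1M glycine, and read fluorometrically.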
# [15] = biological target: alpha-glucosidase (Oryza sativa, rice) (UniProt Q653V4); assay: Counterscreen for Glucocerebrosidase Inhibitors: qHTS Assay for Rice alpha-Glucosidase at pH 5.0 (AID 997)
# Summary of the method: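 Endpoint fluorogenic assay at pH 5.0: compounds (0.7 nM to 77 uM) titrated against 4 nM rice enzyme and 400 uM 4-MU-alpha-glucoside for 20 min at room temperature; NaOH/glycine stop, read ex 365/em 440 nm, Hill-fitted AC50.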
# [16] = biological target: Mitogen-activated protein kinase 10 (Mus musculus) (UniProt Q61831); assay: JNK3 AlphaScreen Assay (AID 530; active means well fitted curve in either direction with a large enough effect, not every such curve was filed as active;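 further: kinase came from lysate of stimulated human HepG2 cells; signal reports phosphorylation of biotinylated GST-cJun 1-79 at Ser73 with 10 µM ATP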)
# Summary of the method: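 qHTS titrations with 15 min compound pre-incubation before adding ATP (10 uM final). Read-out: AlphaScreen of Ser73-phosphorylated biotin-GST-cJun using HepG2 lysate JNK3 activated by IL-1β and TNFα.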
# [17] = biological target: 3',5'-cyclic-AMP phosphodiesterase 4B (Homo sapiens) (UniProt Q07343); assay: qHTS Assay for Inhibitors of PDE-IV (AID 607; active means well fitted activation curve with a large enough effect in the main read-out, with a control signal flat, not every such curve was filed as active)
# Summary of the method: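 Live HEK293 cells with a modified cyclic nucleotide-gated (CNG) channel report intracellular cAMP via membrane-potential dye fluorescence (ex 535/em 590 nm). Endogenous PDE-IV was targeted. Compounds were tested at up to 22.9 uM final; RO 20-1724 100 uM served as control.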
# [18] = biological target: Cytochrome P450 2D6 (Homo sapiens) (UniProt P10635); assay: qHTS Assay for Inhibitors and Substrates of Cytochrome P450 2D6 (AID 891);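 further: luciferin methyl ether substrate demethylated by CYP2D6 with NADPH regeneration; nearly all actives have a fitted effect of over 60% in size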
# Summary of the method: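 Luminescent read-out of luciferin formed by 5 nM human CYP2D6 demethylating 30 uM Luciferin-ME EGE (Km level) over 60 min at room temperature after NADPH regeneration addition. Data normalized to full inhibition by 1.43 uM quinidine.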
# [19] = biological target: Muscarinic acetylcholine receptor M1 (Rattus norvegicus) (UniProt P08482); assay: qHTS Assay for Antagonists of Acetylcholine Muscarinic M1 Receptor: Kinetic Measurement of Intracellular Calcium Response (AID 943);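 further: Fluo-4 calcium signal as peak divided by basal fluorescence over 4 min; nearly all actives have a fitted effect of over 75% in size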
# Summary of the method: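 Antagonism is measured as inhibition of the carbachol-evoked calcium rise in CHO cells transfected with rat M1. Cells are dye-loaded, exposed to compound for 10 min, then stimulated with 100 nM carbachol (EC80).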
# Sequence of Glucocorticoid receptor (Homo sapiens) (P04150 whole entry, looked up, the tested form may be a part): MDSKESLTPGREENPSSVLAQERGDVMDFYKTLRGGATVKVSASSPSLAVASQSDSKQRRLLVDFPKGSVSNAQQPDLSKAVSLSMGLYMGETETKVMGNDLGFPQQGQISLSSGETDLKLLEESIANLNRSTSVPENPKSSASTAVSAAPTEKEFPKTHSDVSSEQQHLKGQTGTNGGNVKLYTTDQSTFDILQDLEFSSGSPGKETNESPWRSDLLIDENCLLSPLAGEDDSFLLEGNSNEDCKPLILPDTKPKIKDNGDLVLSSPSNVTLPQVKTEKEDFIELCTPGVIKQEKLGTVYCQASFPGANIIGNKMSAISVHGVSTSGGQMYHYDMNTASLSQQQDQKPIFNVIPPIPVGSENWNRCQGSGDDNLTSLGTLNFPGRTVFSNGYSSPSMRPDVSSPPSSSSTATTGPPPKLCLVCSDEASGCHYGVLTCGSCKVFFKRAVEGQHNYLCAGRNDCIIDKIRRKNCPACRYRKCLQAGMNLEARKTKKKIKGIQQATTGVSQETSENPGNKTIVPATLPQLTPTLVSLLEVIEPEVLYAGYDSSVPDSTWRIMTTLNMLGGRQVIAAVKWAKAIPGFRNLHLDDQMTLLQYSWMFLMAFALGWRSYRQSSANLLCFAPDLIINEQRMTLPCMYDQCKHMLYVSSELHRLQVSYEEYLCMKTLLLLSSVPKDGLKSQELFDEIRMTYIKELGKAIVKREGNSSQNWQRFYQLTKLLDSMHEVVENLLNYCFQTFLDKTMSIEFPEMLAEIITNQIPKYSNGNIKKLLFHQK
# Sequence of Pyruvate kinase (Leishmania mexicana) (Q27686 2-499 E452W): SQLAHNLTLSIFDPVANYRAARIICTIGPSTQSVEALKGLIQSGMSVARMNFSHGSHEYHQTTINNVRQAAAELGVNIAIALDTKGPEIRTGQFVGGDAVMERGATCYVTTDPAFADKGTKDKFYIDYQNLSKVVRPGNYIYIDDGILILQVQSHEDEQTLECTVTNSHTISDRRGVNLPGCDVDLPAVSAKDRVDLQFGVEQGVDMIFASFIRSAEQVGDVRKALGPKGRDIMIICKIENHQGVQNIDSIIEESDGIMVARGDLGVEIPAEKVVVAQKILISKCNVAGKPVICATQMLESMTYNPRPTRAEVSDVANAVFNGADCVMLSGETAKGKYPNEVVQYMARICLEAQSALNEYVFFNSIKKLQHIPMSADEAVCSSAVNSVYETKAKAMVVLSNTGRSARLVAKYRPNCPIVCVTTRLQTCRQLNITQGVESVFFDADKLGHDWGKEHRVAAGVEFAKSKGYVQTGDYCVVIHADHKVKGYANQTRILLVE
# Sequence of Cytochrome P450 1A2 (Homo sapiens) (P05177 whole entry, looked up): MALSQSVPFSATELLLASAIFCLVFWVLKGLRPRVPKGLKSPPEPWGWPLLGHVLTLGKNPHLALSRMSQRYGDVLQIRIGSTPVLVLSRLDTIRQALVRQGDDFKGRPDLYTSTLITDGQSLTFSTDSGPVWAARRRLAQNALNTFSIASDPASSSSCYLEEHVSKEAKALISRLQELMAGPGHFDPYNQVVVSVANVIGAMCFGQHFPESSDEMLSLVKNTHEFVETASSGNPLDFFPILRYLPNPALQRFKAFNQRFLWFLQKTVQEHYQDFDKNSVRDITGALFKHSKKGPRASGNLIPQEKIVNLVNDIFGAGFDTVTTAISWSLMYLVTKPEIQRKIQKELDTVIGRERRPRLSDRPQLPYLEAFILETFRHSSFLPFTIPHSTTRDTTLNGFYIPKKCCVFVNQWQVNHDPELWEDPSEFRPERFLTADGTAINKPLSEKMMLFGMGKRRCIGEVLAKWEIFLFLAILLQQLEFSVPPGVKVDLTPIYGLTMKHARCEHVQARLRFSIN
# Sequence of Cytochrome P450 3A4 (Homo sapiens) (P08684 whole entry, looked up): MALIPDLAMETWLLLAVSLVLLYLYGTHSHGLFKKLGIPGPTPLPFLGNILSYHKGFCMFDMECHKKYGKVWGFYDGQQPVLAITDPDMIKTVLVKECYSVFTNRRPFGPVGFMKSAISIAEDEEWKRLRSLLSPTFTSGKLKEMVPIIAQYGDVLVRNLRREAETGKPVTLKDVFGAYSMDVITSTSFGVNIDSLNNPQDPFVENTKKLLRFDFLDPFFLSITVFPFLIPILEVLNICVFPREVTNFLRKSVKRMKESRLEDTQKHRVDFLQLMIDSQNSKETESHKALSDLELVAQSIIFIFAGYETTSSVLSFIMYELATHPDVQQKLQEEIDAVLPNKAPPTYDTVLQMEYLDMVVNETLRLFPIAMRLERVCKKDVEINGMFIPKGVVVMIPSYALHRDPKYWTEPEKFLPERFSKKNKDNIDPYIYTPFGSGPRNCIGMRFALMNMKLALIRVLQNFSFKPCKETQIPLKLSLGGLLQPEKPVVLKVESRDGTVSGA
# Sequence of Muscarinic acetylcholine receptor M1 (Rattus norvegicus) (P08482 whole entry, looked up): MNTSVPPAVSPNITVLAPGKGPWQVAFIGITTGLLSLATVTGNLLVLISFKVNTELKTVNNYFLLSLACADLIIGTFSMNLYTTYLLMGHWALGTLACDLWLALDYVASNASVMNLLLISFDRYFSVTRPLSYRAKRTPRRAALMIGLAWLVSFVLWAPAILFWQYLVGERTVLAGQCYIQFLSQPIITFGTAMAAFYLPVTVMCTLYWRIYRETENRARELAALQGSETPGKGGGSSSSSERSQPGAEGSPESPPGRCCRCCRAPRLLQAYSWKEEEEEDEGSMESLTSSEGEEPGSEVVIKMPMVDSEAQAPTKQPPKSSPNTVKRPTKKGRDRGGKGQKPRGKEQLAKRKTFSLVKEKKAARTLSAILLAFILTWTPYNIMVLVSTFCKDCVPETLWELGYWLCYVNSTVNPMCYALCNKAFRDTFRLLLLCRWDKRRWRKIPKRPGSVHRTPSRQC
# Sequence of Alpha-galactosidase A (Homo sapiens) (P06280 whole entry, looked up): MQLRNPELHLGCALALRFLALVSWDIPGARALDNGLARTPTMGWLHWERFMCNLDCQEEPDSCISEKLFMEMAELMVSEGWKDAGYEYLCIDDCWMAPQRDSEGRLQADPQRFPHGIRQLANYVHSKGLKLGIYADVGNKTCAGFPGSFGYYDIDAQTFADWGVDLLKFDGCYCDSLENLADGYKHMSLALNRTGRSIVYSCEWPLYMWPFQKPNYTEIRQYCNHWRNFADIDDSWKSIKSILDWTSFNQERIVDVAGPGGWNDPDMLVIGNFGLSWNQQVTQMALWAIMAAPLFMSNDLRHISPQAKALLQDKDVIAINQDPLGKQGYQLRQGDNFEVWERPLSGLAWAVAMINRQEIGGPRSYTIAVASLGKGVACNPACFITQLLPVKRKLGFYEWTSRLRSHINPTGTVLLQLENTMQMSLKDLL
# Sequence of 3',5'-cyclic-AMP phosphodiesterase 4B (Homo sapiens) (Q07343 whole entry, looked up): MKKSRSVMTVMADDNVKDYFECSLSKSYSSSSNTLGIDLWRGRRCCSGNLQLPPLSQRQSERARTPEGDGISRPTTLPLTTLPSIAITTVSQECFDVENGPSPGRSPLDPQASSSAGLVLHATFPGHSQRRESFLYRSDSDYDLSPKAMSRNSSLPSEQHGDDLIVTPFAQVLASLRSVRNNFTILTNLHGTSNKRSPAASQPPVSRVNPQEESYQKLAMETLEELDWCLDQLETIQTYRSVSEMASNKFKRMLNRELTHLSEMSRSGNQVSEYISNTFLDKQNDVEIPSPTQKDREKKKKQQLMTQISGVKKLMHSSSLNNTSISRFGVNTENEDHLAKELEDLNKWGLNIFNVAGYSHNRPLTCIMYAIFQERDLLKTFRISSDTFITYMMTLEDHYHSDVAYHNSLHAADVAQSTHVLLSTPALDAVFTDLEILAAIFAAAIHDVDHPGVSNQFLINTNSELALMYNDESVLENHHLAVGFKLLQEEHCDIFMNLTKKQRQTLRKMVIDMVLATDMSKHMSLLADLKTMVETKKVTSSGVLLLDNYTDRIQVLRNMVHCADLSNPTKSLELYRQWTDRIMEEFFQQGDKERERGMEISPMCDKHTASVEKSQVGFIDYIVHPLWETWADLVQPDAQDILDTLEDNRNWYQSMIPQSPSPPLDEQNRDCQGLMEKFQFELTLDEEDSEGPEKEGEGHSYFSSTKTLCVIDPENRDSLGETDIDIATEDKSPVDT
# Sequence of Pyruvate kinase PKM (Homo sapiens) (P14618 whole entry, looked up): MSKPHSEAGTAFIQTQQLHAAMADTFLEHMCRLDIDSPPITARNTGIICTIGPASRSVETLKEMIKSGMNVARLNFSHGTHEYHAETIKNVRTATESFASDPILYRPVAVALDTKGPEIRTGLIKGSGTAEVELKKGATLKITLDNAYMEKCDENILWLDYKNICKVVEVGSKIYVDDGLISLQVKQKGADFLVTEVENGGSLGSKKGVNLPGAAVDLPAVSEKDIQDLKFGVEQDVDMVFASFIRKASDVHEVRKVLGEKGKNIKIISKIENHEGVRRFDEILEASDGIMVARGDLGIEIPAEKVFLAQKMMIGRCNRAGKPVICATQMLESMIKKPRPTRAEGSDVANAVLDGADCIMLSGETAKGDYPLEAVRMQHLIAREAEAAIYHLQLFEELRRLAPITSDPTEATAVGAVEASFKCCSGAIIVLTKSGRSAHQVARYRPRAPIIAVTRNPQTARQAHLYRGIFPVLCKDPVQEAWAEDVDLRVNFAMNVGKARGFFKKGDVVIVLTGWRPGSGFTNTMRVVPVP
# Sequence of Guanine nucleotide-binding protein G(i) subunit alpha-1 (Homo sapiens) (P63096 whole entry, looked up): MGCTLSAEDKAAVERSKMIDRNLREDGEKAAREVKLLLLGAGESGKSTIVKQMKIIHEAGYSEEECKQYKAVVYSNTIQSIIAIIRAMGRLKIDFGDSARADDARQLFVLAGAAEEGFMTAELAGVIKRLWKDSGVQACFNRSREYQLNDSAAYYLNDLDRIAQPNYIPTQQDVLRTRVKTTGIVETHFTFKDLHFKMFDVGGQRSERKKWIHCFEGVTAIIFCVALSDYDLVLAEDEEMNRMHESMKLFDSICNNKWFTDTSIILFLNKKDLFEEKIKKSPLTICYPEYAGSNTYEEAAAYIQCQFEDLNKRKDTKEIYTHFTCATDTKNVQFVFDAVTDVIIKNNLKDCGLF
SMILES,"activity change, negative = inhibition [1]",Potency [2],"activity change, negative = inhibition [3]","activity, negative = inhibition [4]",Potency [5],Potency [6],outcome [7],Potency [8],Potency [9],outcome [10],Potency [11],outcome [12],outcome [13],outcome [14],outcome [15],Potency [16],outcome [17],Potency [18],Potency [19]
NC[C@H](O)c1cc(O)c(O)cc1F,-2.42% [at 38 µM],inactive,4.54% [at 38 µM],10.9% [at 38 µM],> 46 µM,> 46 µM,inactive,inactive,inactive,inactive,inactive,inactive,inactive,inactive,inactive,–,–,–,–
N[C@H](Cn1cc(I)c(=O)[nH]c1=O)C(=O)O,10.7% [at 38 µM],inactive,-6.62% [at 38 µM],-6.5% [at 38 µM],> 46 µM,> 46 µM,–,–,–,–,–,–,–,–,–,inactive,inactive,inactive,–
CCn1cnc2c(Nc3cccc(Cl)c3)nc(N[C@@H]3CCCC[C@H]3N)nc21,-111% [at 38 µM] (active),15.8 µM (active),-119% [at 38 µM] (active),-30.2% [at 38 µM] (active),> 46 µM,> 46 µM,inactive,inactive,–,–,–,inactive,inactive,inactive,inactive,inactive,inactive,–,–
N[C@H](Cc1ccc(N(CCCl)CCCl)cc1)C(=O)O,23.8% [at 38 µM],15.8 µM (active),-21.6% [at 38 µM],4.88% [at 38 µM],> 46 µM,> 46 µM,inactive,–,–,–,inactive,inactive,inactive,inactive,inactive,inactive,inactive,–,–
C[C@]12CC[C@H](O)CC1=CC[C@@H]1[C@H]2CC[C@]2(C)C(=O)CC[C@H]12,1.1% [at 38 µM],inactive,2.55% [at 38 µM],3.87% [at 38 µM],> 46 µM,> 46 µM,inactive,–,inactive,inactive,inactive,inactive,inactive,inactive,inactive,–,inactive,–,–
N[C@H](CCl)C(=O)O,0.76% [at 38 µM],inactive,14.9% [at 38 µM],-9.55% [at 38 µM],> 46 µM,> 46 µM,inactive,–,–,inactive,–,inactive,inactive,inactive,inactive,inactive,inactive,–,inactive
CC(C)[C@@]1(NC(=O)[C@H]2C[C@H]3c4cccc5[nH]cc(c45)C[C@@H]3N(C)C2)O[C@]2(O)[C@H]3CCCN3C(=O)[C@H](Cc3ccccc3)N2C1=O,-10% [at 38 µM],inactive,1.76% [at 38 µM],-34.2% [at 38 µM],> 46 µM,> 46 µM,–,–,–,–,–,–,–,–,–,inactive,–,–,–
C[C@]12CC[C@H](O)C[C@@H]1CC[C@H]1[C@H]2CC[C@]2(C)[C@H](C(=O)CO)CC[C@@H]12,0.537% [at 38 µM],25.1 µM (active),0.826% [at 38 µM],11.8% [at 38 µM],> 46 µM,> 46 µM,inactive,inactive,inactive,inactive,–,inactive,inactive,inactive,inactive,–,inactive,–,inactive
